{
  "source": "the supplement of paper PMC6555819",
  "data": [
    {"tested_on": "PPARg:RXRa 90nM:30nM, anti-RXR (NR concentration 90 nM, RXRa partner concentration 30 nM)", "experiment": "PBM binding z-score (relative to random genomic background probes); higher = stronger binding; sequences stand for … in GC…GCGATTGACAGCGTAGAATGAAGG", "in_short": "(§1)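 Probes were double-stranded and carried 34-nt variable regions with direct-repeat seeds, single-nucleotide variants, half-site ablations and random human genomic background sequences, printed on custom Agilent 4×180K protein-binding microarrays. Arrays were incubated 1 h with ligand-free nuclear receptor dimers in PBS pH 7.4, 2% milk, 0.02% Triton X-100, 1 mM DTT, 0.2 mg/mL BSA and 0.4 mg/ml salmon testes DNA. Antibodies against each partner (one per run) detected binding, and scanned fluorescence was regression-normalized. Binding z-scores use the random background probes as reference.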", "values": [
      {"sequence": "CTATGTAGGTTAAGGGGGTTATTCAGTTTGAAAG", "PBM binding z-score": 7.12},
      {"sequence": "TCGAGTAGGTTACGGAGGCATTCAGGGATGAAGA", "PBM binding z-score": 1.75},
      {"sequence": "CTATGTAGGTTAAGCGGGTCATTCAGTTTGAAAG", "PBM binding z-score": 4.53},
      {"sequence": "CGATGTAGGTTAAGGGGGTCATTCAGTTTGAAAG", "PBM binding z-score": 7.61},
      {"sequence": "CTATGTAGGTTAAGGGGGCCATTCAGTTTGAAAG", "PBM binding z-score": 6.88},
      {"sequence": "CTATGCAGGTTAAGGGGGTCATTCAGTTTGAAAG", "PBM binding z-score": 5.29},
      {"sequence": "TCGAGTAGGTTACTGGGGCATTCAGGGATGAAGA", "PBM binding z-score": 3.46},
      {"sequence": "CCGACTAGGTTACGAGGGGGCATTCAGTGCGAAT", "PBM binding z-score": 2.47},
      {"sequence": "CCGAGTAGGTTACGAGGGGGCATTCGGTGCGAAT", "PBM binding z-score": 2.56},
      {"sequence": "TCGAGTAGGTTACGGGGGCATTCAGGGATGAAGA", "PBM binding z-score": 5.07},
      {"sequence": "TCGAGTAGGTTACGGGGGCATTAAGGGATGAAGA", "PBM binding z-score": 5.14},
      {"sequence": "CAATGTAGGTTAAGGGGGTCATTCAGTTTGAAAG", "PBM binding z-score": 8.44},
      {"sequence": "CTATGTAGGTTAATGGGGTCATTCAGTTTGAAAG", "PBM binding z-score": 6.55},
      {"sequence": "CCGAGTAGGTTACGAGGCGGCATTCAGTGCGAAT", "PBM binding z-score": 0.408},
      {"sequence": "CCGAGTAGGTTACGAGGGCGCATTCAGTGCGAAT", "PBM binding z-score": 1.62},
      {"sequence": "CTATGTAGGTGAAGGGGGTCATTCAGTTTGAAAG", "PBM binding z-score": 8.98},
      {"sequence": "TCTAGTAGGTTACGGGGGCATTCAGGGATGAAGA", "PBM binding z-score": 6.87},
      {"sequence": "CCGAGTAAGTTACGAGGGGGCATTCAGTGCGAAT", "PBM binding z-score": 0.85},
      {"sequence": "CTATGTAGGGTAAGGGGGTCATTCAGTTTGAAAG", "PBM binding z-score": 7.42},
      {"sequence": "CTATGTAGGTTAAAGGGGTCATTCAGTTTGAAAG", "PBM binding z-score": 8.61},
      {"sequence": "CTCTGTAGGTTAAGGGGGTCATTCAGTTTGAAAG", "PBM binding z-score": 6.57},
      {"sequence": "TCGAGTAGGTTACGGGGGCATTGAGGGATGAAGA", "PBM binding z-score": 5.05},
      {"sequence": "CCGAGTAGGTAACGAGGGGGCATTCAGTGCGAAT", "PBM binding z-score": 1.9},
      {"sequence": "CTATTTAGGTTAAGGGGGTCATTCAGTTTGAAAG", "PBM binding z-score": 6.89},
      {"sequence": "CTATGTAGGTTCAGGGGGTCATTCAGTTTGAAAG", "PBM binding z-score": 5.1},
      {"sequence": "TCGAGTAGGTTACGGGCGCATTCAGGGATGAAGA", "PBM binding z-score": 1.36},
      {"sequence": "CTATGTACGTTAAGGGGGTCATTCAGTTTGAAAG", "PBM binding z-score": 4.57},
      {"sequence": "CCGAGTAGGTTCCGAGGGGGCATTCAGTGCGAAT", "PBM binding z-score": 0.958},
      {"sequence": "CTATGTAGGTTAAGGGGGTCATTTAGTTTGAAAG", "PBM binding z-score": 7.54},
      {"sequence": "CCGATTAGGTTACGAGGGGGCATTCAGTGCGAAT", "PBM binding z-score": 2.32},
      {"sequence": "CTATGTAGGTTAACGGGGTCATTCAGTTTGAAAG", "PBM binding z-score": 6.47},
      {"sequence": "TCGAGTAGGTTACGGGGGCATCCAGGGATGAAGA", "PBM binding z-score": 5.24},
      {"sequence": "CCGAGTAGGTTATGAGGGGGCATTCAGTGCGAAT", "PBM binding z-score": 2.77},
      {"sequence": "CCGAGTAGGTCACGAGGGGGCATTCAGTGCGAAT", "PBM binding z-score": 6.72},
      {"sequence": "TCGAGTAGGTTACGCGGGCATTCAGGGATGAAGA", "PBM binding z-score": 1.79},
      {"sequence": "CCGCGTAGGTTACGAGGGGGCATTCAGTGCGAAT", "PBM binding z-score": 2.18},
      {"sequence": "CTATGTAGGTTAAGGGGTTCATTCAGTTTGAAAG", "PBM binding z-score": 6.09},
      {"sequence": "CCGAGTAGGTTACGATGGGGCATTCAGTGCGAAT", "PBM binding z-score": 0.557},
      {"sequence": "TCGAGTAGGTTACGGGGTCATTCAGGGATGAAGA", "PBM binding z-score": 5.91}
    ]},
    {"tested_on": "PPARg:RXRa DBDmut IVT, anti-RXR (DBD mutation: RXRa K156A/R161A, NR concentration 270 nM, RXRa partner concentration 90 nM)", "experiment": "PBM binding z-score (relative to random genomic background probes); higher = stronger binding; sequences stand for … in GC…GCGATTGACAGCGTAGAATGAAGG", "in_short": "as §1", "values": [
      {"sequence": "CTATGTAGGTTAAGGGGGTTATTCAGTTTGAAAG", "PBM binding z-score": 6.94},
      {"sequence": "TCGAGTAGGTTACGGAGGCATTCAGGGATGAAGA", "PBM binding z-score": 3.09},
      {"sequence": "CTATGTAGGTTAAGCGGGTCATTCAGTTTGAAAG", "PBM binding z-score": 7.52},
      {"sequence": "CGATGTAGGTTAAGGGGGTCATTCAGTTTGAAAG", "PBM binding z-score": 7.27},
      {"sequence": "CTATGTAGGTTAAGGGGGCCATTCAGTTTGAAAG", "PBM binding z-score": 7.13},
      {"sequence": "CTATGCAGGTTAAGGGGGTCATTCAGTTTGAAAG", "PBM binding z-score": 4.72},
      {"sequence": "TCGAGTAGGTTACTGGGGCATTCAGGGATGAAGA", "PBM binding z-score": 5.34},
      {"sequence": "CCGACTAGGTTACGAGGGGGCATTCAGTGCGAAT", "PBM binding z-score": 4.63},
      {"sequence": "CCGAGTAGGTTACGAGGGGGCATTCGGTGCGAAT", "PBM binding z-score": 3.74},
      {"sequence": "TCGAGTAGGTTACGGGGGCATTCAGGGATGAAGA", "PBM binding z-score": 4.99},
      {"sequence": "TCGAGTAGGTTACGGGGGCATTAAGGGATGAAGA", "PBM binding z-score": 4.98},
      {"sequence": "CAATGTAGGTTAAGGGGGTCATTCAGTTTGAAAG", "PBM binding z-score": 7.92},
      {"sequence": "CTATGTAGGTTAATGGGGTCATTCAGTTTGAAAG", "PBM binding z-score": 7.34},
      {"sequence": "CCGAGTAGGTTACGAGGCGGCATTCAGTGCGAAT", "PBM binding z-score": 4.1},
      {"sequence": "CCGAGTAGGTTACGAGGGCGCATTCAGTGCGAAT", "PBM binding z-score": 4.97},
      {"sequence": "CTATGTAGGTGAAGGGGGTCATTCAGTTTGAAAG", "PBM binding z-score": 7.88},
      {"sequence": "TCTAGTAGGTTACGGGGGCATTCAGGGATGAAGA", "PBM binding z-score": 6.73},
      {"sequence": "CCGAGTAAGTTACGAGGGGGCATTCAGTGCGAAT", "PBM binding z-score": 0.778},
      {"sequence": "CTATGTAGGGTAAGGGGGTCATTCAGTTTGAAAG", "PBM binding z-score": 7.14},
      {"sequence": "CTATGTAGGTTAAAGGGGTCATTCAGTTTGAAAG", "PBM binding z-score": 7.95},
      {"sequence": "CTCTGTAGGTTAAGGGGGTCATTCAGTTTGAAAG", "PBM binding z-score": 5.92},
      {"sequence": "TCGAGTAGGTTACGGGGGCATTGAGGGATGAAGA", "PBM binding z-score": 5.26},
      {"sequence": "CCGAGTAGGTAACGAGGGGGCATTCAGTGCGAAT", "PBM binding z-score": 3.83},
      {"sequence": "CTATTTAGGTTAAGGGGGTCATTCAGTTTGAAAG", "PBM binding z-score": 6.86},
      {"sequence": "CTATGTAGGTTCAGGGGGTCATTCAGTTTGAAAG", "PBM binding z-score": 3.32},
      {"sequence": "TCGAGTAGGTTACGGGCGCATTCAGGGATGAAGA", "PBM binding z-score": 2.38},
      {"sequence": "CTATGTACGTTAAGGGGGTCATTCAGTTTGAAAG", "PBM binding z-score": 3.42},
      {"sequence": "CCGAGTAGGTTCCGAGGGGGCATTCAGTGCGAAT", "PBM binding z-score": 1.28},
      {"sequence": "CTATGTAGGTTAAGGGGGTCATTTAGTTTGAAAG", "PBM binding z-score": 7.59},
      {"sequence": "CCGATTAGGTTACGAGGGGGCATTCAGTGCGAAT", "PBM binding z-score": 3.12},
      {"sequence": "CTATGTAGGTTAACGGGGTCATTCAGTTTGAAAG", "PBM binding z-score": 7.65},
      {"sequence": "TCGAGTAGGTTACGGGGGCATCCAGGGATGAAGA", "PBM binding z-score": 5.07},
      {"sequence": "CCGAGTAGGTTATGAGGGGGCATTCAGTGCGAAT", "PBM binding z-score": 3.45},
      {"sequence": "CCGAGTAGGTCACGAGGGGGCATTCAGTGCGAAT", "PBM binding z-score": 6.96},
      {"sequence": "TCGAGTAGGTTACGCGGGCATTCAGGGATGAAGA", "PBM binding z-score": 2.91},
      {"sequence": "CCGCGTAGGTTACGAGGGGGCATTCAGTGCGAAT", "PBM binding z-score": 1.02},
      {"sequence": "CTATGTAGGTTAAGGGGTTCATTCAGTTTGAAAG", "PBM binding z-score": 6.98},
      {"sequence": "CCGAGTAGGTTACGATGGGGCATTCAGTGCGAAT", "PBM binding z-score": 4.25},
      {"sequence": "TCGAGTAGGTTACGGGGTCATTCAGGGATGAAGA", "PBM binding z-score": 5.23}
    ]}
  ]
}
